# A number with no mark means an inactive call. Results filed as inconclusive are left out. A call without a number means that no potency is given here. The source made the active and inactive calls. Unless noted, the call rests on the fitted dose curve; in most records, active means well fitted curve in the direction sought with a large enough effect in the repeat runs; inconclusive means weak or mixed curves; inactive means no such curve, though single readings can be large; an effect the other way counts as inactive or inconclusive.
# Tests used:
# [1] = qHTS assay to identify small molecule agonists of the hypoxia (HIF-1) signaling pathway - cell viability counter screen (AID 1224844; calls by dose curve; further: nearly all actives have a fitted effect of over 50% in size; further: potency means the concentration at half of the fitted maximal effect)
# Procedure, shortened: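 ME-180 HRE-bla cells, 2,000/well, 0.5% dialyzed FBS; 5 hr settle, 17 hr compound at 37C/5% CO2; CCF4-AM reporter read first, then CellTiter-Glo luminescence after 30 min RT.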
# [2] = qHTS assay to identify small molecule agonists of H2AX (AID 1224845; active means well fitted activation curve with a large enough effect in the signal ratio in the repeat runs, not every such curve was filed as active; the % refers to the signal ratio)
# Procedure, shortened: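 Phospho-H2AX Ser139 measured by HTRF (ex 320 nm; em 665 and 620 nm) after 24 hr antibody incubation. Compounds, 15 concentrations, 0.76% DMSO, were applied to CHO-K1 cells for 3hr at 37C before lysis.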
# [3] = qHTS assay to identify small molecule agonists of the hypoxia (HIF-1) signaling pathway (AID 1224846; active means well fitted activation curve with a large enough effect in the signal ratio in the repeat runs, not every such curve was filed as active; the % refers to the signal ratio)
# Procedure, shortened: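 Cell line: CellSensor HRE-bla ME-180; 2,000 cells/well; 0.5% dialyzed FBS; 5 h preincubation; DMSO compound pin transfer; 17 h, 37C, 5% CO2; CCF4-AM added; bla FRET signal scored for activation.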
# [4] = qHTS RealTime-Glo MT Cell Viability Assay in HepG2 cells - 24 hour (AID 1224867); further: nearly all actives have a fitted effect of over 50% in size
# Procedure, shortened: (§1)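 qHTS, HepG2, 600 cells/well, RealTime-Glo (NanoLuc + prosubstrate) added with cells; 5 h preincubation; DMSO compound addition; 37 C; luminescence at 0/8/16/24/32/40 h.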
# [5] = qHTS RealTime-Glo MT Cell Viability Assay in HEK293 cells - 32 hour (AID 1224868); further: nearly all actives have a fitted effect of over 50% in size; further: potency means the concentration at half of the fitted maximal effect; on activity change, negative = cytotoxic: top concentration of the series differs between compounds
# Procedure, shortened: (§2)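 Assay medium contained NanoLuc luciferase plus cell-permeant prosubstrate, added with HEK293 cells at 600 cells/well. After 5 h at 37 C/5% CO2 compounds were added; plates stayed at 37 C for 40 h with serial luminescence reads.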
# [6] = A CellTox Green Cytotoxicity Assay to monitor cytotoxicity in HEK293 cells - 0 hour (AID 1224869); further: nearly all actives have a fitted effect of over 50% in size
# Procedure, shortened: (§3)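 Nonlytic real-time cytotoxicity: HEK293 + CellTox Green reagent plated, 5 h preincubation, pintool compound addition (23 nL in DMSO), 37 C for 40 h, fluorescence measured at successive time points.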
# [7] = qHTS RealTime-Glo MT Cell Viability Assay in HepG2 cells - 40 hour (AID 1224870); further: nearly all actives have a fitted effect of over 50% in size
# Procedure, shortened: (§4)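 Real-time viability: cells seeded at 600 per well together with NanoLuc and cell-permeant prosubstrate, compounds added after 5 h incubation. Luminescence tracked at 0, 8, 16, 24, 32 and 40 h of exposure.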
# [8] = A CellTox Green Cytotoxicity Assay to monitor cytotoxicity in HEK293 cells - 40 hour (AID 1224871); further: nearly all actives have a fitted effect of over 45% in size
# Procedure, shortened: as §3
# [9] = qHTS RealTime-Glo MT Cell Viability Assay in HEK293 cells - 16 hour (AID 1224872); further: nearly all actives have a fitted effect of over 50% in size; further: potency means the concentration at half of the fitted maximal effect; on activity change, negative = cytotoxicity: top concentration of the series differs between compounds
# Procedure, shortened: as §2
# [10] = qHTS RealTime-Glo MT Cell Viability Assay in HepG2 cells - 8 hour (AID 1224873); further: nearly all actives have a fitted effect of over 55% in size
# Procedure, shortened: as §4
# [11] = qHTS RealTime-Glo MT Cell Viability Assay in HEK293 cells - 40 hour (AID 1224874); conditions: RealTime-Glo luminescence; max response: active compounds read low; further: nearly all actives have a fitted effect of over 50% in size; further: potency means the concentration at half of the fitted maximal effect
# Procedure, shortened: (§5)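 Cells were seeded together with NanoLuc luciferase and a prosubstrate that viable cells reduce to a luciferase substrate. After a 5 h incubation at 37 C/5% CO2, compounds were added and luminescence was measured repeatedly during 40 h of treatment.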
# [12] = A CellTox Green Cytotoxicity Assay to monitor cytotoxicity in HEK293 cells - 24 hour (AID 1224875); further: nearly all actives have a fitted effect of over 45% in size
# Procedure, shortened: as §3
# [13] = A CellTox Green Cytotoxicity Assay to monitor cytotoxicity in HepG2 cells - 16 hour (AID 1224876); further: nearly all actives have a fitted effect of over 45% in size
# Procedure, shortened: (§6)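 Read-out is fluorescence of a cyanine dye excluded from live cells that stains DNA of dead HepG2 cells, with signal proportional to cytotoxicity. Plates were read at 0, 8, 16, 24, 32 and 40 h after compound addition.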
# [14] = qHTS RealTime-Glo MT Cell Viability Assay in HepG2 cells - 32 hour (AID 1224877); further: nearly all actives have a fitted effect of over 55% in size
# Procedure, shortened: as §1
# [15] = A CellTox Green Cytotoxicity Assay to monitor cytotoxicity in HepG2 cells - 24 hour (AID 1224878); further: nearly all actives have a fitted effect of over 45% in size
# Procedure, shortened: as §6
# [16] = A CellTox Green Cytotoxicity Assay to monitor cytotoxicity in HepG2 cells - 40 hour (AID 1224879); further: nearly all actives have a fitted effect of over 40% in size
# Procedure, shortened: as §6
# [17] = qHTS assay to identify small molecule agonists of H2AX - cell viability counter screen (AID 1224847; calls by dose curve; further: top concentration of the series differs between compounds; nearly all actives have a fitted effect of over 30% in size)
# Procedure, shortened: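 Compounds tested at 15 concentrations were incubated 3 hr at 37C with wild-type CHO-K1 cells; cellular ATP-based luminescence (CellTiter-Glo) indicated viability.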
# [18] = qHTS RealTime-Glo MT Cell Viability Assay in HEK293 cells - 0 hour (AID 1224880)
# Procedure, shortened: as §5
# [19] = qHTS assay to identify small molecule antagonists of the estrogen related receptor (ERR) signaling pathway from Tox21 library (AID 1224848); further: nearly all actives have a fitted effect of over 50% in size; further: potency means the concentration at half of the fitted maximal effect
# Procedure, shortened: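 Reading was by luminescence 30 min after ONE-Glo addition. Before that, ERR cells at 2,000 per well had rested 6 h at 37 C/5% CO2 and then received pin-tooled compounds in DMSO for 18 h at 37 C.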
# [20] = qHTS assay to identify small molecule agonists of the estrogen related receptor (ERR) signaling pathway from Tox21 library (AID 1224849; calls by dose curve; further: nearly all actives have a fitted effect of over 15% in size); conditions: ERR reporter cell line, ONE-Glo luciferase, 18 h; at 92.4 µM (top of the series) unless noted
# Procedure, shortened: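 ERR cells, 6 h pre-incubation 37 C/5% CO2; cpd in DMSO pinned; 18 h 37 C; ONE-Glo added, 30 min RT; luminescence read. Agonist mode, qHTS.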
smiles,measurement,setting,value
N#CCCSCCC#N,Potency,[1],inactive
same,Potency,[2],inactive
same,outcome,[3],inactive
same,Potency,[4],inactive
same,Potency,[5],inactive
same,Potency,[6],inactive
same,Potency,[7],inactive
same,Potency,[8],inactive
same,Potency,[9],inactive
same,Potency,[10],inactive
same,max response,[11],8.18%
same,Potency,[12],inactive
same,Potency,[13],inactive
same,Potency,[14],inactive
same,Potency,[15],inactive
same,Potency,[16],inactive
ClCc1ccc(Cl)cc1Cl,Potency,[1],inactive
same,Potency,[2],inactive
same,outcome,[3],inactive
same,Potency,[17],inactive
same,Potency,[4],inactive
same,Potency,[7],inactive
same,Potency,[9],inactive
same,Potency,[10],inactive
same,Potency,[13],inactive
same,Potency,[14],inactive
same,Potency,[15],inactive
same,Potency,[16],inactive
same,Potency,[18],inactive
CN(CCCC(=O)c1cccnc1)N=O,Potency,[1],inactive
same,Potency,[2],inactive
same,outcome,[3],inactive
same,Potency,[17],inactive
same,Potency,[4],inactive
same,Potency,[5],inactive
same,Potency,[6],inactive
same,Potency,[8],inactive
same,Potency,[9],inactive
same,Potency,[10],inactive
same,max response,[11],13.5%
same,Potency,[12],inactive
same,Potency,[13],inactive
same,Potency,[14],inactive
same,Potency,[15],inactive
same,Potency,[16],inactive
same,Potency,[18],inactive
NNC(=O)c1ccccc1,Potency,[1],inactive
same,Potency,[2],inactive
same,outcome,[3],inactive
same,Potency,[17],inactive
same,Potency,[4],inactive
same,Potency,[5],inactive
same,Potency,[7],inactive
same,Potency,[8],inactive
same,Potency,[9],inactive
same,Potency,[10],inactive
same,max response,[11],-4.85%
same,Potency,[12],inactive
same,Potency,[14],inactive
same,Potency,[15],inactive
same,Potency,[16],inactive
same,Potency,[18],inactive
Brc1c(Br)c(Br)c(Oc2c(Br)c(Br)c(Br)c(Br)c2Br)c(Br)c1Br,"activity change, negative = cytotoxicity",[1],12% [at 15.8 µM]
same,activation (H2AX phosphorylation),[2],-7.06% [at 31.6 µM]
same,activation,[3],0.0203% [at 15.8 µM]
same,"activity, negative = inhibition",[19],6.83% [at 19 µM]
same,"activity change, positive = activation",[20],3.27% [at 19 µM]
same,"activity change, negative = cytotoxicity",[4],-1.54% [at 15.8 µM]
same,cytotoxicity,[6],-1.03% [at 15.8 µM]
same,"activity change, negative = cytotoxic",[7],-6.21% [at 15.8 µM]
same,cytotoxicity increase,[8],1.02% [at 15.8 µM]
same,"activity change, negative = cytotoxicity",[9],3.04% [at 15.8 µM]
same,"viability change, negative = cytotoxic",[10],5% [at 15.8 µM]
same,max response,[11],1.84%
same,activity change,[12],"-3.29% [at 15.8 µM, active compounds read high]"
same,cytotoxicity increase,[13],-3.41% [at 15.8 µM]
same,"activity change, negative = cytotoxic",[14],-3.04% [at 15.8 µM]
same,cytotoxicity,[15],-2.63% [at 15.8 µM]
same,cytotoxicity increase,[16],1.89% [at 15.8 µM]
same,"activity change, negative = cytotoxicity",[18],-0.353% [at 15.8 µM]
COS(=O)(=O)c1ccc(C)cc1,Potency,[1],inactive
same,Potency,[2],inactive
same,outcome,[3],inactive
same,Potency,[17],inactive
same,Potency,[4],inactive
same,Potency,[6],inactive
same,Potency,[7],inactive
same,Potency,[8],inactive
same,Potency,[9],inactive
same,Potency,[10],inactive
same,max response,[11],16.1%
same,Potency,[12],inactive
same,Potency,[13],inactive
same,Potency,[14],inactive
same,Potency,[16],inactive
same,Potency,[18],inactive
CC(C)CCCCCCCOP(=O)(Oc1ccccc1)Oc1ccccc1,Potency,[1],inactive
same,Potency,[2],inactive
same,outcome,[3],inactive
same,"activity change, positive = activation",[20],-16.8%
same,Potency,[4],inactive
same,Potency,[6],inactive
same,Potency,[7],inactive
same,Potency,[8],inactive
same,Potency,[10],inactive
same,max response,[11],-33.6%
same,Potency,[12],inactive
same,Potency,[14],inactive
same,Potency,[15],inactive
same,Potency,[16],inactive
CCOC(=O)c1ccccc1S(=O)(=O)NC(=O)Nc1nc(Cl)cc(OC)n1,Potency,[1],inactive
same,Potency,[2],inactive
same,outcome,[3],inactive
same,Potency,[17],inactive
same,Potency,[4],inactive
same,Potency,[7],inactive
same,Potency,[10],inactive
same,Potency,[13],inactive
same,Potency,[14],inactive
same,Potency,[15],inactive
same,Potency,[16],inactive
C[C@]12Cc3nonc3C[C@@H]1CC[C@@H]1[C@@H]2CC[C@@]2(C)[C@H]1CC[C@]2(C)O,Potency,[1],26.8 µM (active)
same,Potency,[2],inactive
same,outcome,[3],inactive
same,Potency,[19],13.3 µM (active)
same,"activity change, positive = activation",[20],-58.3% [at 42.5 µM]
same,Potency,[4],inactive
same,Potency,[5],21.3 µM (active)
same,Potency,[6],inactive
same,Potency,[7],inactive
same,Potency,[9],19 µM (active)
same,Potency,[11],19 µM (active)
same,Potency,[12],inactive
same,Potency,[13],inactive
same,Potency,[14],inactive
same,Potency,[15],inactive
same,Potency,[16],inactive
same,Potency,[18],inactive
C[C@@H]1O[C@@H](O[C@@H]2C=C3CC[C@@H]4[C@H](CC[C@]5(C)[C@@H](c6ccc(=O)oc6)CC[C@]45O)[C@@]3(C)CC2)[C@H](O)[C@H](O)[C@H]1O,Potency,[1],0.0268 µM (active)
same,Potency,[2],inactive
same,outcome,[3],inactive
same,Potency,[19],0.0335 µM (active)
same,"activity change, positive = activation",[20],-58.9% [at 42.5 µM]
same,Potency,[4],inactive
same,Potency,[6],inactive
same,Potency,[7],inactive
same,Potency,[8],inactive
same,Potency,[10],inactive
same,Potency,[11],0.019 µM (active)
same,Potency,[12],inactive
same,Potency,[13],inactive
same,Potency,[14],inactive
same,Potency,[16],inactive
same,Potency,[18],inactive
CCCCOP(=O)(CCCC)OCCCC,Potency,[1],inactive
same,Potency,[2],inactive
same,outcome,[3],inactive
same,Potency,[19],inactive
same,"activity change, positive = activation",[20],-2.44%
same,Potency,[4],inactive
same,Potency,[6],inactive
same,Potency,[7],inactive
same,Potency,[8],inactive
same,Potency,[10],inactive
same,Potency,[12],inactive
same,Potency,[13],inactive
same,Potency,[14],inactive
same,Potency,[15],inactive
same,Potency,[16],inactive
same,Potency,[18],inactive
COc1ccc(OC)c(C=O)c1,Potency,[1],inactive
same,Potency,[2],inactive
same,outcome,[3],inactive
same,Potency,[17],inactive
same,Potency,[4],inactive
same,Potency,[6],inactive
same,Potency,[8],inactive
same,Potency,[10],inactive
same,Potency,[12],inactive
same,Potency,[13],inactive
same,Potency,[14],inactive
same,Potency,[15],inactive
same,Potency,[16],inactive
Cn1[nH]nnc1=S,Potency,[1],inactive
same,Potency,[2],inactive
same,outcome,[3],inactive
same,Potency,[17],inactive
same,Potency,[4],inactive
same,Potency,[6],inactive
same,Potency,[7],inactive
same,Potency,[8],inactive
same,Potency,[9],inactive
same,Potency,[10],inactive
same,max response,[11],4.93%
same,Potency,[12],inactive
same,Potency,[13],inactive
same,Potency,[14],inactive
same,Potency,[15],inactive
same,Potency,[16],inactive
same,Potency,[18],inactive
CC(C)OS(C)(=O)=O,Potency,[1],inactive
same,Potency,[2],inactive
same,outcome,[3],inactive
same,Potency,[17],inactive
same,Potency,[4],inactive
same,Potency,[6],inactive
same,Potency,[7],inactive
same,Potency,[8],inactive
same,Potency,[9],inactive
same,Potency,[10],inactive
same,max response,[11],0.77%
same,Potency,[12],inactive
same,Potency,[13],inactive
same,Potency,[14],inactive
same,Potency,[15],inactive
same,Potency,[16],inactive
Nc1ccc([N+](=O)[O-])cc1Cl,Potency,[1],inactive
same,Potency,[2],inactive
same,outcome,[3],inactive
same,Potency,[17],inactive
same,Potency,[4],inactive
same,Potency,[5],inactive
same,Potency,[8],inactive
same,Potency,[9],inactive
same,Potency,[10],inactive
same,max response,[11],-7.63%
same,Potency,[12],inactive
same,Potency,[13],inactive
same,Potency,[14],inactive
same,Potency,[15],inactive
same,Potency,[16],inactive
same,Potency,[18],inactive
